# Measurements taken from the supplement of paper PMC9950053.
# Structures can show the parent of a compound that is named as a salt.
# Test system: Danio rerio larvae (5 dpf)
# Assay: 1-h baseline activity (% time moving, periods 1-6) minus DMSO control (percentage points); higher = more locomotor activity than DMSO larvae
# Settings: 10 µM; exposure time: 3 h pre-incubation + 3 h imaging
# Protocol: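 Wild-type 5 dpf zebrafish larvae (n=48 per drug, 96-well plates, 28.5 °C) were exposed to Tocris FDA-approved library compounds at 10 µM (0.1% DMSO) for 3 h before and 3 h during imaging. Images were taken every 6 s during visual (moving coloured lines) and acoustic stimuli, and larvae were tracked with the DeepLabCut-based Z-LaP Tracker. Each behavioural measure is the treated-group mean minus the DMSO vehicle control mean (n=844), in percentage points. This mapping covers compounds with 4-character plate codes.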
row,Compound,1-h baseline activity
1,CC(C)C[C@H]1C(=O)N2CCC[C@H]2[C@]2(O)O[C@](NC(=O)[C@@H]3C=C4c5cccc6[nH]c(Br)c(c56)C[C@H]4N(C)C3)(C(C)C)C(=O)N12 [Bromocriptine mesylate],16.1
2,Cc1cccc([C@H](C)c2c[nH]cn2)c1C [Dexmedetomidine hydrochloride],-27.3
3,CN1C[C@H](C(=O)N[C@]2(C)O[C@@]3(O)[C@@H]4CCCN4C(=O)[C@H](Cc4ccccc4)N3C2=O)C[C@@H]2c3cccc4[nH]cc(c34)C[C@H]21 [Dihydroergotamine mesylate],1.07
4,CC(O)(CS(=O)(=O)c1ccc(F)cc1)C(=O)Nc1ccc(C#N)c(C(F)(F)F)c1 (stereo unspecified) [Bicalutamide],3
5,CC[C@@H](C(N)=O)N1CCCC1=O [Levetiracetam],5.78
6,CCN(C)C(=O)Oc1cccc([C@H](C)N(C)C)c1 [Rivastigmine tartrate],7.3
7,N[C@@H]1C[C@H]1c1ccccc1 [Tranylcypromine hydrochloride],-14.7
8,COc1cc2c(cc1OC)C1CC(=O)C(CC(C)C)CN1CC2 (stereo unspecified) [Tetrabenazine],-0.785
9,C=C1C[C@@H]2[C@H](CC[C@]3(C)C(=O)CC[C@@H]23)[C@@]2(C)C=CC(=O)C=C12 [Exemestane],-19.5
10,O=c1[nH]c2ccccc2n1C1CCN(CCCC(c2ccc(F)cc2)c2ccc(F)cc2)CC1 [Pimozide],-18.2
11,C=CCN1C[C@H](C(=O)N(CCCN(C)C)C(=O)NCC)C[C@@H]2c3cccc4[nH]cc(c34)C[C@H]21 [Cabergoline],-9.92
